Several values for one entry are separate records, joined by “and”; a condition that tells them apart may be missing. Equal values may be shown once. Activity calls are given as the source filed them. Calls follow the shape of the full dose curve.

This is an account of results in PubChem BioAssay (NCATS).
Potency is read from the fitted curve at half-maximal effect.

The target of one test is Catechol O-methyltransferase (Homo sapiens) (UniProt P21964). As to the kind of experiment: Confirmatory Screen for Target Class Profiling of Small Molecule Inhibitors of Methyltransferases (AID 1745852). As to activity change, negative = inhibition: % is scaled to controls: 0 for no effect and ±100 for the full control effect. The conditions noted are these: MTase-Glo luminescence, SAH detection, recombinant enzyme; measured here: COMT max response; stronger effect = lower value.
Catechol O-methyltransferase (Homo sapiens), sequence (P21964 whole entry, looked up): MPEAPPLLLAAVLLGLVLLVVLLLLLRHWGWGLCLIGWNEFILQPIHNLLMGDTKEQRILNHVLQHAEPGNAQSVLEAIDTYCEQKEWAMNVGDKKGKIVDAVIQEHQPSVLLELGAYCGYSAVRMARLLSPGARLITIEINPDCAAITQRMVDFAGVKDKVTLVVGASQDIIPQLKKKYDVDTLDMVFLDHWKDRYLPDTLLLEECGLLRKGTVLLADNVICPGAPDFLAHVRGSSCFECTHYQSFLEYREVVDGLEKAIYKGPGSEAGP
`COc1ccc(NC(=O)/C=C/c2ccc(Cl)cc2)cc1`: the activity was -21.5%.
Same read-out and setting: in the case of `Oc1cc(O)cc(/C=C/c2ccc(O)c(O)c2)c1` it was 119%.
On to `Oc1cc2c(cc1O)CN(C(=S)NCCc1ccc(Cl)cc1)CCC2`, for which the activity was 160%.
`NO`: the activity was found to be 3.62%.
Still for that read-out and setting: the same measure for `COc1ccc(Br)cc1S(=O)(=O)NC(=O)/C=C/c1ccccc1Cc1ccc2ccccc2c1`: 3.65%; for `O=C1NCc2c1c1c3ccccc3[nH]c1c1[nH]c3ccccc3c21`: -23.6%.
Take `COC(=O)C1=C(C)NC(C)=C(C(=O)OC)C1c1cccc(NC(=O)NCCCN2CCC(c3cccc(OC)c3)CC2)c1`: the activity was -1.21% and -6.68%.
Still for that read-out and setting: in the case of `O=C1C(SCCO)=C(SCCO)C(=O)c2ccccc21` it was -43.3%.

For a further test, the target named is Guanidinoacetate N-methyltransferase (Homo sapiens) (UniProt Q14353). The description is as above. The conditions noted are these: MTase-Glo luminescence, SAH detection, recombinant enzyme; activity change, negative = inhibition: at 57.3 µM (top of the series).
`COc1ccc(NC(=O)/C=C/c2ccc(Cl)cc2)cc1`: the Potency was 24.3 µM (active).
Take `Oc1cc(O)cc(/C=C/c2ccc(O)c(O)c2)c1`: the activity change, negative = inhibition is -14.6%.
Turning to `Oc1cc2c(cc1O)CN(C(=S)NCCc1ccc(Cl)cc1)CCC2`, the activity change, negative = inhibition came out at 2.52%.
Take `NO`: the activity change, negative = inhibition was -5.54%.
Take `COc1ccc(Br)cc1S(=O)(=O)NC(=O)/C=C/c1ccccc1Cc1ccc2ccccc2c1`: the activity change, negative = inhibition was -3.05%.
Take `O=C1NCc2c1c1c3ccccc3[nH]c1c1[nH]c3ccccc3c21`: the Potency is 17.2 µM (active).
As to `COC(=O)C1=C(C)NC(C)=C(C(=O)OC)C1c1cccc(NC(=O)NCCCN2CCC(c3cccc(OC)c3)CC2)c1`, the activity change, negative = inhibition was 0% and 10.5%.
With `O=C1C(SCCO)=C(SCCO)C(=O)c2ccccc21`, the Potency is 4.85 µM (active).

In a further test the target is Nicotinamide N-methyltransferase (Homo sapiens) (UniProt P40261). The description is as above. Conditions: MTase-Glo luminescence, SAH detection, recombinant enzyme; measured here: NNMT max response; stronger effect = lower value.
Nicotinamide N-methyltransferase (Homo sapiens), sequence (P40261 whole entry, looked up): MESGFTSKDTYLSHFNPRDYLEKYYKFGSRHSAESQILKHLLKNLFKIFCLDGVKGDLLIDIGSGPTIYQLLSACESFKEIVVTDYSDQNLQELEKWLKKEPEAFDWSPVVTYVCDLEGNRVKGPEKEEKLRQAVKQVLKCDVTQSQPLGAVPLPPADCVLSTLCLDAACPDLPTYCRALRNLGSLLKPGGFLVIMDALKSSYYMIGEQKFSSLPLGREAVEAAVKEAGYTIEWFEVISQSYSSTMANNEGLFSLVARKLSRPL
In the case of `COc1ccc(NC(=O)/C=C/c2ccc(Cl)cc2)cc1`, the activity is -60.9%.
Regarding `Oc1cc(O)cc(/C=C/c2ccc(O)c(O)c2)c1`, the activity is -18.4%.
The same measure, in the same setting: the same measure for `Oc1cc2c(cc1O)CN(C(=S)NCCc1ccc(Cl)cc1)CCC2`: -17.6%.
Regarding `NO`, the activity is -5.7%.
Still for that read-out and setting: the same measure for `COc1ccc(Br)cc1S(=O)(=O)NC(=O)/C=C/c1ccccc1Cc1ccc2ccccc2c1`: -14.5%; for `O=C1NCc2c1c1c3ccccc3[nH]c1c1[nH]c3ccccc3c21`: -25.9%; for `COC(=O)C1=C(C)NC(C)=C(C(=O)OC)C1c1cccc(NC(=O)NCCCN2CCC(c3cccc(OC)c3)CC2)c1`: -24.5% and -25.9%.
With `O=C1C(SCCO)=C(SCCO)C(=O)c2ccccc21`, the activity is -76.1%.

The target of a further test is Phenylethanolamine N-methyltransferase (Homo sapiens) (UniProt P11086). Described as above. The conditions noted are these: MTase-Glo luminescence, SAH detection, recombinant enzyme; measured here: PNMT max response; stronger effect = lower value.
Phenylethanolamine N-methyltransferase (Homo sapiens), sequence (P11086 whole entry, looked up): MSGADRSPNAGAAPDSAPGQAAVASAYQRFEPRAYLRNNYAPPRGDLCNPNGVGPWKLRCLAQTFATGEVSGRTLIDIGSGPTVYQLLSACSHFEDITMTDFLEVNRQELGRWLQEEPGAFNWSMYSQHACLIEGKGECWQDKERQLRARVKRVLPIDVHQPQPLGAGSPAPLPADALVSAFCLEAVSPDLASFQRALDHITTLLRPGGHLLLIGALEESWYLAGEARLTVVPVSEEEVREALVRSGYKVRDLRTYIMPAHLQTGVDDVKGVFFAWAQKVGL
`COc1ccc(NC(=O)/C=C/c2ccc(Cl)cc2)cc1`: the activity was -10.5%.
`Oc1cc(O)cc(/C=C/c2ccc(O)c(O)c2)c1`: the activity is -8.17%.
For the compound `Oc1cc2c(cc1O)CN(C(=S)NCCc1ccc(Cl)cc1)CCC2`, the activity was found to be 0.243%.
Consider `NO`, for which the activity turned out to be 4.25%.
As to `COc1ccc(Br)cc1S(=O)(=O)NC(=O)/C=C/c1ccccc1Cc1ccc2ccccc2c1`, the activity turned out to be 0.509%.
With `O=C1NCc2c1c1c3ccccc3[nH]c1c1[nH]c3ccccc3c21`, the activity is -28.7%.
For `COC(=O)C1=C(C)NC(C)=C(C(=O)OC)C1c1cccc(NC(=O)NCCCN2CCC(c3cccc(OC)c3)CC2)c1`, the activity was 0.516% and -5.06%.
Turning to `O=C1C(SCCO)=C(SCCO)C(=O)c2ccccc21`, the activity was -72.3%.
